# Laboratory results reported in ChEMBL document CHEMBL3988442, “University of Dundee, Small-Polar-MMV Screening Library” (2021).
# The whole screen tested about 66,000 compounds, of which about 960 (1.5%) showed an effect of 50% or more. Only a selection was taken, and strong results are over-represented in it overall.
# System: Trypanosoma brucei
# Experiment: Trypanosoma brucei 72 hour study
# Format: functional, organism-based
# Set-up: scale not given: in the data most compounds retested in dose-response had high values
smiles,measurement,setting,value
COc1cc(C(=O)N(Cc2ccco2)C2CC2)cc(OC)c1OC,Percent Effect,"30 µM, 30.03 µM",-6.757%
CCCNCc1cc2c(C)cc(C)cc2n2c(=O)n(C)nc12,Percent Effect,"30.3 µM, […]",24.54%
Cc1nn(C)c2c(=O)n(CC(=O)NCC3CCCO3)ccc12 (centres undefined),Percent Effect,"30 µM, 30.03 µM",-1.766%
O=C(NCCC1COc2ccccc2O1)c1ccc(N2CC(O)C2)nc1 (centres undefined),Percent Effect,"30 µM, 30.03 µM",57.01%
Cc1ccc(CN(CCCn2ccnc2)Cc2c[nH]cn2)s1.O=C(O)CC(O)(CC(=O)O)C(=O)O,Percent Effect,"30.3 µM, […]",1.137%
Cc1cnc(N2CCc3c(CN(C)Cc4ccco4)cncc3C2)nc1,Percent Effect,"30.3 µM, […]",5.943%
CCN1CCC(NC(=O)CN2CCc3c(ncn3C3CC3)C2)CC1,Percent Effect,10 µM,-42.18%
Cc1cnc(C(=O)N2CCC3(CCN(Cc4ccccn4)C3=O)C2)cn1.O=C(O)C(F)(F)F (centres undefined),Percent Effect,"30 µM, 30.03 µM",-17.07%
Cc1ccccc1-n1cc(-c2ccnc(N3CCCC(O)C3)n2)cn1 (centres undefined),Percent Effect,"30.3 µM, […]",12.09%
Cc1ccccc1-n1cc(-c2ccnc(N3CCCC(CN)C3)n2)cn1 (centres undefined),Percent Effect,"30.3 µM, […]",46.15%
COC[C@H]1CCCN1c1nccc(-c2cnn(-c3ccccc3C)c2)n1,Percent Effect,"30.3 µM, […]",99.85%
Cl.c1cc(CNCc2ccc(-n3cncn3)nc2)cc(OC2CCCC2)c1,Percent Effect,"30.3 µM, […]",-105%
Cc1ccc(C(=O)N2CCN(c3ccnc4ccsc34)CC2)o1,Percent Effect,"30.3 µM, […]",99.86%
O=C(N1CCOCC1)N1CCN(c2ccnc3ccsc23)CC1,Percent Effect,"30.3 µM, […]",-32.02%
O=C(c1cnccn1)N1CCN(c2ccnc3ccsc23)CC1,Percent Effect,"30.3 µM, […]",-26.37%
CN(C)Cc1nn(C)c2c1CN(C(=O)c1cccc(C#N)c1)C2,Percent Effect,"30.3 µM, […]",-11.38%
CC(CO)NC(=O)c1ccc(NCc2ccc(F)c(F)c2)cc1 (centres undefined),Percent Effect,"30.3 µM, […]",74.6%
Cc1cc(C)cc(CNc2ccc(C(=O)NC(C)CO)cc2)c1 (centres undefined),Percent Effect,"30.3 µM, […]",34.18%
CC(CO)NC(=O)c1ccc(NCc2ccccc2)cc1 (centres undefined),Percent Effect,"30.3 µM, […]",11.13%
CCn1cc(N2Cc3nc(N4CCC(O)CC4)ncc3C2=O)cn1,Percent Effect,"30.3 µM, […]",-24.87%
O=C(Nc1cnn(CC(=O)N2CCCCO2)c1)c1ccsc1,Percent Effect,"30 µM, 30.03 µM",102%
O=C(Nc1cnn(CC(=O)N2CCCCO2)c1)c1ccccn1,Percent Effect,"30 µM, 30.03 µM",-63.86%
O=C(Nc1cnn(CC(=O)N2CCCO2)c1)c1ccccc1,Percent Effect,"30 µM, 30.03 µM",-24.18%
Cc1ccc(C(=O)N(C)Cc2cc(Br)cs2)cn1,Percent Effect,"30 µM, 30.03 µM",-13.9%
c1ccc(-c2nc(CN3CCCC(Cn4cncn4)C3)cs2)cc1 (centres undefined),Percent Effect,"30.3 µM, […]",51.63%
c1ncn(CC2CCCN(Cc3csc(-c4ccsc4)n3)C2)n1 (centres undefined),Percent Effect,"30.3 µM, […]",-1.362%
Clc1ccc2cccnc2c1CN1CCCC(Cn2cncn2)C1 (centres undefined),Percent Effect,"30 µM, 30.03 µM",98.3%
Clc1ccc(CN2CCCC(Cn3cncn3)C2)c2ncccc12 (centres undefined),Percent Effect,"30 µM, 30.03 µM",-24.17%
c1cnc(-c2nc(CN3CCCC(Cn4cncn4)C3)cs2)nc1 (centres undefined),Percent Effect,"30 µM, 30.03 µM",8.258%
Clc1ccc2cccnc2c1CN1CCCC1Cn1cncn1 (centres undefined),Percent Effect,"30 µM, 30.03 µM",3.447%
CO[C@@H]1CCN(C(=O)Cc2ccc(F)cc2)[C@@H]1Cc1cccnc1.O=C(O)C(F)(F)F,Percent Effect,"30.3 µM, […]",-10.6%
COCCN1CC[C@H]2CN(Cc3ccc(C)s3)C[C@@H]2C1=O.O=C(O)C(F)(F)F,Percent Effect,"30.3 µM, […]",-7.411%
CO[C@H]1CN(Cc2nc3ccccc3n2C)CC[C@@]12CCCO2,Percent Effect,"30.3 µM, […]",5.707%
CO[C@H]1CN(Cc2ccccc2F)C[C@@]12CCCO2,Percent Effect,"30.3 µM, […]",-11.54%
CO[C@H]1CN(Cc2nc3ccccc3n2C)C[C@@]12CCCO2,Percent Effect,"30.3 µM, […]",99.68%
O=C(O)C(F)(F)F.O=C(O)C(F)(F)F.O=C(c1ccnnc1)N1CCN(Cc2ccncc2)c2ncccc2C1,Percent Effect,"30.3 µM, […]",-2.542%
Cc1nc(Nc2ncc(C)s2)cc(C2CCCN2S(C)(=O)=O)n1 (centres undefined),Percent Effect,"30.3 µM, […]",-10.42%
Cc1nc(Nc2nnc(C)s2)cc(C2CCCN2)n1.Cl (centres undefined),Percent Effect,"30.3 µM, […]",-18.52%
Cc1nc(Nc2nccs2)cc(C2CCCN2)n1.Cl (centres undefined),Percent Effect,"30.3 µM, […]",99.83%
Cc1nc(Nc2nncs2)cc(C2CCCN2)n1.Cl (centres undefined),Percent Effect,"30.3 µM, […]",-19.68%
Cc1nc(Nc2nccs2)cc(C2CCCN2C2CCOCC2)n1 (centres undefined),Percent Effect,"30.3 µM, […]",18.07%
Cc1nc(Nc2ncc(C)s2)cc(C2CCCN2)n1.Cl (centres undefined),Percent Effect,"30.3 µM, […]",99.89%
COc1ccc(NC(=O)CCNc2ncccn2)cn1,Percent Effect,"30 µM, 30.03 µM",-26.87%
CCn1cc(CN2C[C@@H]3CCCN3C[C@@H]2CCSC)cn1.O=C(O)CC(O)(CC(=O)O)C(=O)O,Percent Effect,"30.3 µM, […]",8.457%
O=C(NCC1CCOCC1)[C@@H]1C[C@@H]2[C@@H](CCN2Cc2nccs2)O1.O=C(O)C(F)(F)F,Percent Effect,"30.3 µM, […]",-69.82%
Cc1cc(C[C@@H]2COC[C@H]2NCc2ccc(C(F)(F)F)cc2)on1.O=C(O)CC(O)(CC(=O)O)C(=O)O,Percent Effect,"30.3 µM, […]",8.396%
O=C(Cc1ccccn1)N1C[C@H](OCc2cccnc2)[C@H]2COC[C@H]21.O=C(O)C(F)(F)F.O=C(O)C(F)(F)F,Percent Effect,"30.3 µM, […]",-31.71%
O=C(C1CC1)N1Cc2[nH]nc(COCc3cccnc3)c2C1.O=C(O)C(F)(F)F.O=C(O)C(F)(F)F,Percent Effect,"30.3 µM, […]",-50.32%
COCCN(C)C[C@@H]1CN(Cc2ccnc3ccccc23)C[C@@H]1CO,Percent Effect,"30 µM, 30.03 µM",-38.21%
COCCN(C)C[C@@H]1CN(c2cc(C)nc3ccccc23)C[C@@H]1CO,Percent Effect,"30 µM, 30.03 µM",99.51%
COCCN(C)C[C@@H]1CN(c2nc(C)cc(C)n2)C[C@@H]1CO,Percent Effect,"30 µM, 30.03 µM",-45.82%
COCCNc1cc(-c2cccc(C(=O)O)c2C)c2cc[nH]c2n1,Percent Effect,"30 µM, 30.03 µM",-15.23%
COCC(=O)N1CC[C@@H]2O[C@@H](C)C[C@H]2C1,Percent Effect,"30.3 µM, […]",51.97%
COCC(=O)N1CC[C@H]2O[C@@H](C)C[C@H]2C1,Percent Effect,"30.3 µM, […]",-22.84%
COCC(=O)N1CC[C@H]2C[C@H](C)O[C@@H]2C1,Percent Effect,"30 µM, 30.03 µM",19.11%
O=C(O)C(F)(F)F.c1cnc(NCc2nnn3c2CN(Cc2cccs2)CCC3)nc1,Percent Effect,"30 µM, 30.03 µM",-17.42%
Cc1occc1C(=O)N1CCC2(CCN(C(=O)c3cccnc3)C2)CC1.O=C(O)C(F)(F)F,Percent Effect,"30.3 µM, […]",-37.63%
Cc1ccc(Oc2c(F)cccc2OC[C@@H](N)CC(C)C)cc1,Percent Effect,"30.3 µM, […]",99.61%
CC(C)COc1ccccc1C(N)CC(C)C (centres undefined),Percent Effect,"30 µM, 30.03 µM",-18.48%
CCCOc1ccccc1C(N)CC(C)C (centres undefined),Percent Effect,"30 µM, 30.03 µM",-40.73%
COc1ccccc1C(N)CC(C)C (centres undefined),Percent Effect,"30 µM, 30.03 µM",-12.31%
CC(CNS(C)(=O)=O)Oc1cccc(Cl)c1 (centres undefined),Percent Effect,"30 µM, 30.03 µM",-19.79%
CC(C)C[C@H](N)COc1cccc(F)c1Oc1ccccc1,Percent Effect,"30.3 µM, […]",100.2%
NCc1ccc(Oc2cccc(Cl)c2Cl)cc1,Percent Effect,"30 µM, 30.03 µM",-54.14%
CC(CNS(N)(=O)=O)Oc1cccc(Cl)c1 (centres undefined),Percent Effect,"30 µM, 30.03 µM",-29.05%
CC(C)C[C@H](N)COc1cccc(F)c1Oc1ccc(Cl)cc1,Percent Effect,"30.3 µM, […]",100.5%
CC(C)C[C@H](N)COc1cccc(F)c1Oc1cccc(Cl)c1,Percent Effect,"30.3 µM, […]",99.87%
CNCc1cc(F)ccc1Oc1ccc(Cl)cc1,Percent Effect,"30.3 µM, […]",-18.58%
CCOc1ccccc1C(N)CC(C)C (centres undefined),Percent Effect,"30 µM, 30.03 µM",-21.09%
